# Laboratory results from PubChem BioAssay AID652054 (National Center for Advancing Translational Sciences (NCATS), 2013).
# Hit rate of the full screen: of about 360,000 compounds, about 9,100 (2.5%) were called active. Another 4% or so got no clear call; they are omitted. For the sample, actives were picked, then their nearest neighbours and some compounds at random. A number with no mark means an inactive call. Cut-off read from the data, not from the text of the source: active = max response below about -50%; inconclusive = no clear call, values can overlap the other calls; inactive = above that.
# Target: D(3) dopamine receptor (Homo sapiens) (UniProt P35462)
# Sequence (P35462 whole entry, looked up): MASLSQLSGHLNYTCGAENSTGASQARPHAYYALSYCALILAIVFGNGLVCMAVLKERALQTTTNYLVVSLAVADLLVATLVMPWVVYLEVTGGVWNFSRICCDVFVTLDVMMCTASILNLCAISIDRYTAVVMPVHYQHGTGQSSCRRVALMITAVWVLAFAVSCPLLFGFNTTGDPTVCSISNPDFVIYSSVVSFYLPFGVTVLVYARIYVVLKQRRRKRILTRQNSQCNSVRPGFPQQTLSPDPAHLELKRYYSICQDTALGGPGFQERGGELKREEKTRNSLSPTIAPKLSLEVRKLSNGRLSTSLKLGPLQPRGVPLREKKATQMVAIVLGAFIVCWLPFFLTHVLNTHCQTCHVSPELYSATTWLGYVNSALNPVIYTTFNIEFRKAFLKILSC
# Assay: qHTS of D3 Dopamine Receptor Antagonist: qHTS
# Details: D3R cells, DiscoveRx beta-arrestin luminescence, antagonist mode; stronger effect = lower value
# How it was run: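 Cells plated overnight at 1500 cells/well, then exposed to library compounds with dopamine controls for 90 minutes at 37 degrees C. DiscoveRx reagent added for 30–60 minutes at room temperature; luminescence read, quantitative HTS format.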
# % is set by controls: 0 for no effect and ±100 for the full control effect.
row,SMILES,"max response, negative = inhibition"
1,COc1ccc(NC(=O)N2CCC(Cc3ccccc3)CC2)cc1,-18%
2,CCN1CC=C2C(C#N)=C(N)C(C#N)(C#N)[C@H](c3ccoc3)[C@H]2C1,-11.8%
3,COc1cccc(-c2cc3nc(NCCOc4ccccc4Cl)n(C)c(=O)c3s2)c1,18.3%
4,O=C(O)c1ccc(/C=C2\SC(=S)N(NC(=O)c3ccc(Br)cc3)C2=O)cc1,-21.3%
5,CC1CSc2nnc(CCc3ccccc3)n21 (centres undefined),-21.1%
6,COc1ccccc1Cc1c(-c2ccc(Cl)cc2)nc2ccc(Cl)cn12,6.17%
7,C=CCn1c2c(c3ccccc31)CCC2,-10.5%
8,CC(C)Cn1cc(-c2cncc3nccn23)cn1,19.7%
9,O=C1c2ccccc2C(=O)C1C(=O)C1CC1,4.87%
10,CCOc1ccc(CCN2C(=O)c3cccnc3C2=O)cc1OCC,-22%
11,Clc1ccccc1Nc1nc(NCc2cccs2)nc2ccsc12,31.9%
12,COc1ccc([C@H]2CC(=O)C=C(c3ccc(CO)cc3)C2)cc1,3.98%
13,Cc1cc(C(=O)NC2CCN(Cc3ccccc3)CC2)n[nH]1,-81.2% (active)
14,Cn1c(CCN2CCN(c3ccccn3)CC2)nc2cc(NS(=O)(=O)c3ccc(F)cc3)ccc21,0%
15,Nc1ccc2[nH]c(=S)sc2c1,-18.8%
16,Brc1ccc(CN2CC[C@H]3C=CCc4cccc(c43)C2)cc1,-107% (active)
17,COc1ccc2c(c1)c(=Cc1ccc(N(C)C)cc1)c1cc(-c3ccccc3)[n+](C)n12,-65.2% (active)
18,Nc1nc(CSc2nnnn2-c2ccccc2)nc(Nc2ccccc2)n1,16%
19,C[C@@H]1CN([C@@H](C)CO)C(=O)CCCn2nncc2CO[C@H]1CN(C)Cc1ccc(C(F)(F)F)cc1,20.1%
20,COc1ccc(Nc2ccc3ccccc3c2)cc1,-3.21%
21,CCc1ccccc1N1C(=O)C2C3CC(=O)C(c4ccccc43)C2C1=O (centres undefined),-6.94%
22,COc1cc(CN2CC(C)CC(C)C2)cc([N+](=O)[O-])c1O (centres undefined),17.6%
23,S=C(NCCc1ccccc1)N1CCn2cccc2C1c1ccncc1 (centres undefined),6.2%

row,SMILES,"max response, negative = inhibition"
1,CC1(C)NC(=O)N(CC(=O)Nc2ccc(-c3ccccc3)cc2)C1=O,16.4%
2,COc1cccc(CNC(=O)Cc2csc(Nc3nc(=S)[nH]c4ccccc34)n2)c1,11.5%
3,C#Cc1ccc(NC(=O)C2(C)CCN2C(=O)Cc2ccc(-c3ccccc3)cc2)cc1 (centres undefined),4.18%
4,Nc1nnc(SCC(=O)Nc2ccc3nc(SCC(=O)Nc4ccccc4)sc3c2)s1,0.758%
5,CC(=O)Nc1ccc(NC(=O)COc2ccccc2C(=O)Nc2cccc(Cl)c2Cl)cc1,-0.418%
6,CCOC(=O)c1cnn2c(SC)ncnc12,-12.7%
7,CCCOc1ccc(F)cc1-c1cc(C(=O)Nc2ccc(F)c(Cl)c2)[nH]n1,-15.7%
8,CCC(C)CN1C(=O)CN(S(C)(=O)=O)CC1(C)C(=O)Nc1ccc2c(c1)OCCO2 (centres undefined),15.4%
9,O=C1Cc2ccccc2Sc2ccc(Cl)cc21,-51% (active)
10,Fc1ccccc1OCCCCn1cncn1,2.5%
11,O=C(NCc1nnc(SCC(=O)N2CCCCCC2)o1)c1ccc(F)cc1,-15.6%
12,CC1CN(C(=O)CCC(=O)NCc2cccnc2)c2ccccc2O1 (centres undefined),-17.6%
13,CNC(=O)C(NC(=O)c1ccccc1)=C(C)C,0.178%
14,COc1ccc(CS(=O)/C(Cl)=C(/Cl)C(=O)Nc2ccc(OC)nc2)cc1 (centres undefined),-91.9% (active)
15,CCN(CC)S(=O)(=O)c1cc([N+](=O)[O-])ccc1N=Nc1c(O)n(C)c2ccccc12,3.23%
16,CC(=O)OC[C@@H]1CN(Cc2ccccc2)C[C@H](n2cnc3c(NCc4ccco4)ncnc32)O1,14.6%
17,CCOC(=O)N1CCN(CCC(=O)Nc2cc(OC)ccc2OC)CC1,2%
18,OC(COc1ccc(F)cc1Cl)CN1CCc2ccccc2C1 (centres undefined),-83.8% (active)
19,COc1ccc(NC(=O)NC2CC3CCCC(C2)N3Cc2ccccc2)cc1 (centres undefined),-65.9% (active)
20,CC1(C(=O)Nc2cccc3c2CCCC3)CCN1C(=O)C1(c2ccccc2)CC1 (centres undefined),11.6%
21,Cc1cc(OCCN2CCCC2)cc(C(C)C)c1,-86% (active)
22,COc1ccc(CN2C(=O)C(CC(=O)NCCCCc3ccccc3)CC(C(=O)N3CCOCC3)=C2C)cc1 (centres undefined),17.9%
23,COCCCNCC(=O)Nc1sc(C)c(C)c1C(=O)OC,-52.8% (active)

row,SMILES,"max response, negative = inhibition"
1,Cc1ccc(S(=O)(=O)N(C)C)cc1NC(=O)/C=C/c1cccs1,-18.2%
2,CC1C(=O)N(Cc2cn(CC3CCCCC3)nn2)CCS(=O)(=O)N1Cc1ccc(-c2cccc(N(C)C)c2)cc1 (centres undefined),0%
3,CC(Nc1nc(N2CCCC2)nc2ccccc12)c1ccccc1 (centres undefined),-74.8% (active)
4,CCc1ccccc1OCC(=O)Nc1nnc(C2CC2)s1,-9.37%
5,Oc1ccc(N=Nc2nccs2)c(O)c1,-73.7% (active)
6,CC1(C(=O)NCC2CCOCC2)Cc2c(-c3cccc(C(N)=O)c3)ccnc2O1 (centres undefined),-8.42%
7,CCC(C)C(CO)NC(=O)/C=C/[C@H]1O[C@@H](n2cnc3c(NC(=O)c4ccccc4)ncnc32)[C@H](O)[C@@H]1O (some centres undefined),10.7%
8,CN(Cc1cn(Cc2ccc(C(F)(F)F)cc2)nn1)C1CN(Cc2cn(Cc3ccc(C(F)(F)F)cc3)nn2)S(=O)(=O)C1 (centres undefined),0%
9,COC(=O)c1ccc(CN2C(=O)C(Cc3ccccc3)ON=C2c2ncccc2C)o1 (centres undefined),14.2%
10,Cc1nc2ccccn2c(=O)c1NC(=O)c1ccc(Br)o1,0%
11,O=C(c1ccccc1Oc1ccccc1)N1CCN(c2ccc(F)cc2)CC1,11.3%
12,COC(=O)[C@]12CCCCC=C1N(Cc1ccc3c(c1)OCO3)C(=O)[C@H](CC(=O)NCc1cccs1)C2,3.72%
13,COc1ccc(/C=N/NC(=O)c2ccc3c(c2)OCCO3)c(OC)c1,-64.3% (active)
14,CCOC(=O)N1CCN(C(=O)C2CCN(Cc3ccc(OC)cc3OC)CC2)CC1,0.368%
15,COc1ccc(-c2[nH]nc3c2C(c2ccncc2)C(C#N)=C(N)O3)cc1 (centres undefined),-18.7%
16,O=C(c1ccccc1)N1CCN(c2cc(-c3ccccc3)nc3cc(-c4cccc(Cl)c4)nn23)CC1,14.3%
17,CN(c1ccccc1)S(=O)(=O)c1ccc(C(=O)NCc2cccnc2)cc1,-14.9%
18,CCOC(=O)C1CCCN(C(=O)c2ccc(N(C)C)cc2)CC1 (centres undefined),22.6%
19,COc1ccc(OC)c(C(=O)NC2CCCc3c2cnn3-c2cc(C)cc(C)c2)c1 (centres undefined),57.4%
20,FC(F)(F)Oc1ccccc1C(c1nnnn1C1CCCCC1)N1CCN(C/C=C/c2ccccc2)CC1 (centres undefined),-77.9% (active)
21,Cn1c(=O)[nH]c(=O)c2c1nc(N1CCN(C(c3ccccc3)c3ccccc3)CC1)n2CCO,6.48%
22,OCCC#Cc1ccc(N2C(c3ccsc3)=Cc3ccc(F)cc3C2c2c[nH]c3ccccc23)cc1 (centres undefined),-3.75%
23,CC(C)C1CC2=C(C(=O)OC(C)(C)O2)C(c2ccc(F)cc2)O1 (centres undefined),-3.03%

row,SMILES,"max response, negative = inhibition"
1,Cc1cccc(N(C(=O)Cn2nnc(-c3ccc(C)o3)n2)C(C(=O)NC2CCCC2)c2ccncc2)c1 (centres undefined),12.8%
2,Cc1ccc(C)c(OCC(=O)NNC(=O)C2CCC2)c1,1.58%
3,COc1ccc(NC(=S)N2CCC(NC(=O)c3cccc(F)c3)CC2)cc1,-3.67%
4,COc1ccc(-c2cc(=O)oc3cc(OCC(=O)N(C)C4CCS(=O)(=O)C4)ccc23)cc1 (centres undefined),-51.8% (active)
5,Cc1ccc(Sc2ccc(NC(=O)c3ccc(F)cc3)cc2C#N)cc1,0%
6,O=S1(=O)CC(N2CCN(Cc3ccccc3F)CC2)CN1Cc1cn(Cc2ccccc2)nn1 (centres undefined),0%
7,CCOC(=O)c1cc(NC(=O)c2cccnc2)ccn1,-0.585%
8,Cc1ccc(N(C(=O)c2ccc(S(=O)(=O)N(C)C)cc2)C2C=CS(=O)(=O)C2)cc1 (centres undefined),-16.5%
9,CCOC(=O)C1=C(c2ccc(OC)cc2)C(=O)c2ccccc2C1=O,-64% (active)
10,CC(CCc1ccccc1)NC(=O)c1ccc(Br)o1 (centres undefined),-10.2%
11,Cc1ccc(N(CC(O)CN2CCCC2)S(=O)(=O)c2ccccc2)cc1 (centres undefined),-57.8% (active)
12,Cc1ccc(Cc2c(-c3ccccc3)nc3ccc(Cl)cn23)cc1,5.55%
13,OC[C@@H]1CN(Cc2ccc3c(c2)OCO3)C[C@H](n2cnc3c(NCc4ccco4)ncnc32)O1,-5.45%
14,CC(C)OCC(O)CN1CCN(C(c2ccccc2)c2ccccc2)CC1 (centres undefined),-50.4% (active)
15,CCOC(=O)C(=Cc1ccccc1)C(=O)c1ccccc1,-59.2% (active)
16,O=C(Nc1ccc(F)cc1)c1ccc(S(=O)(=O)NCc2cccnc2)cc1,8.92%
17,O=C(CSc1nc2[nH]ncc2c(=O)[nH]1)Nc1ccc(F)cc1,2.63%
18,CCc1nc2ccc(C(=O)NCCNC(C)=O)cn2c1N(CC)Cc1cccc(Br)c1,48.8%
19,CCC(c1nnnn1-c1ccc2c(c1)OCCO2)N1CCN(c2ccc(C(F)(F)F)cn2)CC1 (centres undefined),4.77%
20,Cc1cc2cc3c(cc2nc1SCC(=O)Nc1c(C)cccc1C)CCC3,-74.6% (active)
